Screening results from PubChem BioAssay.
Shown are actives, neighbours in structure and some others; about 10% of the full set was active somewhere.
NIH3T3 tox: Cytotoxic Profiling in NIH 3T3 Cell Line of Diverse Libraries Using Quantitative High-Throughput Screening | NIH 3T3 viability, CellTiter-Glo ATP luminescence, 48-72 h | Potency, µM (highest dose often 96.7 µM), for inactives: top-dose activity change, negative = cytotoxicity, actives largely listed as inhibitors | 94,000 tested, 4.3% active | AID 1345082, 2018; further: nearly all actives have a fitted effect of over 55% in size
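ATP-dependent luminescence (CellTiter-Glo) served as the viability signal for NIH 3T3 cells treated with compound for 48 or 72 hr at 37 °C.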
GPT2 inh: Primary qHTS assay for inhibitors of Glutamate pyruvate transaminase 2 (GPT2); Alanine aminotransferase 2 (Homo sapiens), Q8TD30; 100,000 tested, 0.25% active; AID 1671188, 2021; Recombinant GPT2, coupled pyruvate oxidase/HRP Amplex Red fluorescence; Potency, µM (series often up to 57.7 µM), inactives show at the top dose activity change, negative = inhibition, usual class: inhibitors; further: nearly all actives have a fitted effect of over 60% in size
Target sequence (Q8TD30 whole entry, looked up): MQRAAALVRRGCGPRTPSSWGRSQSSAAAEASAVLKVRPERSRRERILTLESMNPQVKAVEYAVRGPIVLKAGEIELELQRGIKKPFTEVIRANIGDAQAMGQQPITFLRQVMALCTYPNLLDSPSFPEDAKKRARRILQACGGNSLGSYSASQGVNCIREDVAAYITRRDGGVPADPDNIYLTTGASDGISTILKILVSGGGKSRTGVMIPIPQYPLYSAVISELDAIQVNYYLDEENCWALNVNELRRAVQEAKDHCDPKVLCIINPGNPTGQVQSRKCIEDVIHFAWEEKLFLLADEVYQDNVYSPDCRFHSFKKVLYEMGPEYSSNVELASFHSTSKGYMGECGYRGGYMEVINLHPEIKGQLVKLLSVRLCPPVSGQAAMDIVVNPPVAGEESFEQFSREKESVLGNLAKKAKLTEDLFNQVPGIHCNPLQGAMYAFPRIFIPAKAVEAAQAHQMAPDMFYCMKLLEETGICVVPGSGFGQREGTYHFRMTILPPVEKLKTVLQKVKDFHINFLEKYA
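GPT2 10ng/uL, a-KG 250uM, L-Ala 2mM, HEPES pH7.5 + 0.0001% Tween; 30 min RT. Then Amplex mix (PO/HRP/ThPP), 30 min RT dark, fluorescence. AOA 50uM used as positive control.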
NPR1 antag: Natriuretic polypeptide receptor (hNpr1) antagonism - Primary qHTS | Atrial natriuretic peptide receptor 1 (Homo sapiens), P16066 | 76,000 tested, 1.6% active | HEK293 hNpr1 GloSensor cGMP, ANP-stimulated luminescence | Potency, µM (series often up to 46.3 µM), for the others: top-dose activity change, negative = inhibition, actives largely listed as inhibitors; calls by dose curve; further: nearly all actives have a fitted effect of over 60% in size
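Compound pre-incubated 30 min at room temperature on GloSensor-loaded HEK293 cells stably carrying hNpr1 and the pGS-40F cGMP biosensor. Stimulation uses hNppA at 0.1 nM final; luminescence is taken at baseline and 20 min post-agonist.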
FLuc inh: Firefly luciferase inhibition profiling of diverse chemical library using quantitative high-throughput screening; Luciferin 4-monooxygenase (Photinus pyralis), P08659; purified P. pyralis luciferase, luminescence, biochemical; Potency, µM (doses to about 115 µM), actives largely listed as inhibitors; 76,000 tested, 2.5% active; AID 1347043, 2019; further: nearly all actives have a fitted effect of over 65% in size
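Purified P. pyralis luciferase (10nM final) in 50mM Tris acetate pH 7.5, 10mM Mg acetate, 0.01% Tween-20, 0.05% BSA with 10uM D-luciferin and 10uM ATP. Compounds titrated qHTS. Luminescence imaged on CCD.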
HEK cytotox: Cytotoxic Profiling in HEK 293 Cell Line of Diverse Libraries Using Quantitative High-Throughput Screening | HEK 293 viability, ATP luminescence (CellTiter-Glo), 48-72 h | Potency, µM (series often up to 115 µM), for inactives: top-dose activity change, negative = cytotoxicity, usual class: inhibitors | 94,000 tested, 6.6% active | AID 1345083, 2018; further: nearly all actives have a fitted effect of over 60% in size
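250 HEK 293 cells/well; compound by pintool; incubated 48 or 72 hr at 37 degree Celsius; CellTiter-Glo added, 10 min RT, luminescence imaged.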
An asterisk follows results filed as active; i = inactive; ? = inconclusive; nt = no result shown; [ ] = another dose, or the depositor's remark. Unless noted, the call rests on the fitted dose curve; in most records, active means well fitted curve in the direction sought with a large enough effect; inconclusive means small, poorly fitted or top-dose-only effect, or another doubt; inactive means no such curve, though single readings can be large; an effect the other way counts as inactive or inconclusive. On the % scale 0 is the no-effect control and ±100 the full control effect; potency means the concentration at half of the fitted maximal effect.

SMILES	NIH3T3 tox	GPT2 inh	NPR1 antag	FLuc inh	HEK cytotox
Cn1nc(C2CCCN2)c2c(C(=O)N3CCC(F)CC3)cc(C3CC3)nc21 (centres undefined)	2.1%	i	nt	nt	i
C=CCC1(CO)CCCN(Cc2cc(C3CCCCC3)no2)C1 (centres undefined)	?	-1.9%	-15.5%	i	39.8µM*
O=C1COc2ccc(-c3ccccc3)nc2CN1Cc1ccc(F)cc1	?	-8.3%[88.5 µM]	-17.7%[70.6 µM]	i	?
COc1ccc(CN2CCC(N3CC4CCCN4C3=O)CC2)cc1 (centres undefined)	-3.2%[138 µM]	i	2.0%[70.6 µM]	i	0.1%[172 µM]
CS(=O)(=O)c1ccc(O[C@H]2COCCN(C(=O)c3cnccn3)C2)cc1	-7.2%[138 µM]	-14.5%[88.5 µM]	2.9%[70.6 µM]	i	-4.7%[172 µM]
FC(F)(F)c1ccc(CN2CCNc3cc(Nc4ccccc4)ncc3C2)cc1	25.1µM*	i	?	?	44.7µM*
CN1CCN(c2ccc(-c3cc4c(ccn4C)c(C(=O)NCc4cccnc4)n3)cc2)CC1	?	1.7%	-3.7%	?	28.2µM*
O=C1Nc2ccc(-c3cccc(C(F)(F)F)c3)cc2C(=O)N2CCN(C(=O)C3CCNCC3)C[C@H]12	-20.9%	-3.5%	3.5%	i	-13.7%
COc1ccc(Cl)cc1-c1cc2c(cn1)CN(Cc1cccnc1)CCN2	?	0.6%[88.5 µM]	-6.2%[70.6 µM]	i	?
Cc1nn(-c2ccccc2)c2c1C(C)N(C1CCN(C(=O)c3cccc(C(F)(F)F)c3)C1)C2=O (centres undefined)	?	nt	nt	nt	35.5µM*
COc1ccc(C2Cn3cnc(C(=O)N4CCC(C(=O)Nc5cc(F)cc(F)c5)CC4)c3CO2)cc1 (centres undefined)	?	-13.1%	?	?	?
COc1ccccc1CC(=O)N1CCCc2ncc(C(=O)Nc3ccccc3)cc21	-22.7%[138 µM]	-5.3%[88.5 µM]	?	?	?
COc1ccc(CC(=O)N2CC[C@@H](CC(=O)O)[C@@H](CCN(C)CCN(C)C)C2)cc1	i	-6.4%[88.5 µM]	0.2%[70.6 µM]	i	1.0%[172 µM]
COc1ccc(C(=O)N2CCc3cn(C)c4cccc(c34)C2)c(C)c1	?	-5.9%	2.7%	i	22.4µM*
Cc1noc(C)c1-c1cc2cc(CN(C)C)oc2c(N2CCN(Cc3ccccc3)CC2)n1	35.5µM*	?	-3.3%	i	50.1µM*
COc1cc2c(cc1-c1ccc(OC(F)(F)F)cc1)OCC(C)(C)CC2CO (centres undefined)	?	-15.4%[27.3 µM]	nt	nt	22.4µM*
COc1ccc(C(=O)N[C@@H]2CCC[C@@H]2C(=O)NCCN2CCCC2)cc1	-17.7%	i	-1.8%	i	-13.4%
COc1cccc(CCC(=O)N2CCC(Cc3nc(-c4ccccc4)no3)CC2)c1	?	i	?	i	?
CC(C)(C)OCC(O)CN1CCC(=O)N(Cc2ccccc2)Cc2cc(F)ccc21 (centres undefined)	?	nt	nt	nt	44.7µM*
COc1ccc(-c2nnc(C[C@@H]3C[C@@H](C(C)C)[C@H](CN(C)CCc4ccccn4)C=C3C)o2)cc1	35.5µM*	?	-7.7%	i	22.4µM*
CCN1c2cc(C(=O)Nc3ccccc3C(=O)OC)ccc2C(=O)N2CCCCCC21 (centres undefined)	20µM*	1.3%	-2.2%	i	?
COc1ccc(-c2cc(N3CCN(C(=O)c4cc5ccccc5[nH]4)CC3)n[nH]2)cc1	20µM*	i	-27.6%	?	28.2µM*
Cc1ccc(-c2nnc(C3CN(C(=O)Cc4ccccc4)CC34CCOCC4)o2)cc1 (centres undefined)	-15.3%	i	-2.2%	i	?
CNc1nccc(N2CCC(CC(=O)NCCC(C)C)CC2)n1	?	1.6%	5.5%	i	31.6µM*
Oc1ccc(C2CCN(c3ccnc4ccccc34)CC2)cc1O	nt	i	nt	nt	nt
SMILES	NIH3T3 tox	GPT2 inh	NPR1 antag	FLuc inh	HEK cytotox
CC(=O)NC1(C)CCN(Cc2ccc(-c3ccc(N4CCOCC4)cc3)cc2)C1 (centres undefined)	?	1.3%[88.5 µM]	-13.7%[70.6 µM]	?	?
COc1ccc(-c2[nH]nc3ncc(C(=O)Nc4ccn(C)n4)nc23)c(C)c1	?	-0.5%[88.5 µM]	-1.1%[70.6 µM]	i	89.1µM*
CCCN(C)C(=O)c1cn2cc(-c3cccc(Cl)c3)n(CC=C(C)C)c(=O)c2n1	39.8µM*	-7.7%	3.7%	i	28.2µM*
N#Cc1cccc(NC(=O)O[C@@H]2CO[C@H]3[C@@H]2OC[C@@H]3Nc2nccc(-c3ccc4c(c3)OCO4)n2)c1	?	-3.6%	-30.3%	i	28.2µM*
CN1CCC2(C1)CN(Cc1ccccc1)c1ccc(C(=O)NCC3CC3)cc12 (centres undefined)	?	2.1%[88.5 µM]	-2.0%[70.6 µM]	i	112µM*
COc1ccccc1-c1ccnc(N[C@H]2CO[C@H]3[C@@H]2OC[C@@H]3NS(=O)(=O)c2ccc3ccccc3c2)n1	?	-21.4%	?	i	31.6µM*
CCOC1CCN(Cc2ccc(C(=O)Nc3c(C)cccc3C)cc2)CC1	-29.2%	3.1%	2.9%	i	-33.2%
CCCC(O)CN1CCC(=O)N(Cc2ccccc2)Cc2cc(F)ccc21 (centres undefined)	?	nt	nt	nt	79.4µM*
CCNC(=O)N[C@H]1C[C@@H](Cc2cc(COc3ccccc3)on2)C1(C)C	?	-20.6%[88.5 µM]	4.1%[70.6 µM]	i	89.1µM*
COc1ccc(CN2C=C(C(=O)OCc3noc(-c4ccccc4)n3)C(C)=NS2(=O)=O)cc1	?	i	?	i	?
COc1ccc(CN2CC[C@H](c3nnc(-c4cccnc4)o3)C2)c(O)c1	?	1.0%[88.5 µM]	2.8%[70.6 µM]	i	-3.9%[172 µM]
CCOc1ccc(-c2ccnc(NCC3CCNCC3)n2)cc1C(=O)O	i	-2.4%	2.8%	i	i
O=C(NC1CCCCCC1)c1nc2sccn2c1-c1ccc(C(F)(F)F)cc1	25.1µM*	i	nt	nt	39.8µM*
COc1cc(CNC2CCCCC2)ccc1OCC(O)CN1CCSCC1 (centres undefined)	-19.5%	i	3.9%	i	-20.6%
Cc1nc(CN2C(=O)OC3(CCN(C(=O)c4cccnc4)CC3)C2(C)c2ccccc2)cs1 (centres undefined)	44.7µM*	-1.2%	-2.3%	i	i
CCOc1ccccc1CN1CCC2(CCN(C(C)=O)CC2)Oc2ccccc21	-29.2%	i	11.3%	i	?
CCCN(CC1CC1)C(=O)c1ccc2c(c1)C(O)CCCCCN2C (centres undefined)	?	-4.8%	0.9%	i	?
